The supplement of paper PMC11417369
± gives the standard deviation of the averaged measurements. In all, about 25,000 sequences were measured (“ln(normalized median fluorescence intensity)”: median about 8.6, highest 2% from about 10 on). This is one part of a sample in which the highest values are shown more often than they occur.

These sequences were tested on PfAP2-EXP AP2 domain (GST-tagged) (assay: gcPBM binding intensity (ln(normalized median fluorescence intensity)); higher = stronger DNA binding).
Outline: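 Using an Agilent 4 × 180k array, primer-extended double-stranded 36-bp intergenic genomic probes and negative controls were exposed for 1 h to GST-fused P. falciparum DNA-binding domains expressed in E. coli. Binding was carried out in 1× PBS with 1% milk, 0.2 mg/ml BSA, 0.5% salmon testes DNA and 0.03% Triton X-100, and protein was detected with Alexa488 anti-GST antibody and a 488 nm scan. Binding intensity is the highest Masliner-normalised natural-log median intensity across replicate spots of either probe orientation.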

Sequence	gcPBM binding intensity (ln)
TTTTTTTTTTGATGCACACACCTGAACGAGTTAATA [CACACA_site4329]	8.83 ± 0.37
TATATATATATATACACATGCAAAAATTTTTAATTT [TGCATGCA_site82]	10.2 ± 0.35
AGAATAAAAAGGAACACACACACACGCATATAAATA [CACACA_site7659]	9.01 ± 0.55
TATATATATATATATAGTACACATATCACATAAATG [XGTACX_site6379]	10.2 ± 0.23
TATATATAGCATATTTCACACACACCGAATGAATAT [CACACA_site9182]	8.64 ± 0.36
TATTACATTATATAAACATGCAAAACTATATATTAT [TGCATGCA_site601]	8.63 ± 0.45
AATAATATCATTTAGACACACACTCTTACAATATGT [CACACA_site8832]	8.61 ± 0.45
TTTTTTTTTTTTGAAGTGCATTACTTTTTTTGTATT [GTGCAC_site9811]	8.5 ± 0.23
TTGTATTTTTAAATGACACACACATATATATATATA [CACACA_site8481]	10.1 ± 0.38
CATATACGCAAACACACACACATATATATATATATA [CACACA_site501]	10.2 ± 0.4
GTAAGTTGTGCATTCACACACATATAAATATAAATA [CACACA_site7536]	8.66 ± 0.24
ACATATTAATTATTATGACATACATATCAGTTATTA [TGCATGCA_negctrl_site126]	8.38 ± 0.27
TATTAATTATATTTATGTACATAATCATATTATTAT [XGTACX_site7938]	8.55 ± 0.35
TTATTAAATGAAAAATGTACATATAAATGATTATAT [XGTACX_site2788]	8.51 ± 0.25
TTATTTTTATATTTTAATTTTAAAAAAATTTTAATT [CACACA_negctrl_site777]	8.04 ± 0.46
AACATATTTTTAAATACACACACATAAAAAAAAAAA [CACACA_site8279]	8.59 ± 0.5
TTTATATGTATTAAGTGTACACATATAATGTATTTT [XGTACX_site16]	8.71 ± 0.014
AAAAAAAAAAAAAAATGTACATATATATAAATATAT [XGTACX_site6768]	8.34 ± 0.4
TGTATATTTGTTGTTACACACATATATTTTTTTTTT [CACACA_site128]	8.53 ± 0.3

Sequence	gcPBM binding intensity (ln)
AACCATTGGGAAAGGGTGCACATATATATATATATA	10.8 ± 0.35
TATATATATAAATACACACACATATATATATATATA [CACACA_site4867]	10.2 ± 0.25
ATTTATATTTTTTAATGTACATTTATATGTATACAA [XGTACX_site4555]	8.78 ± 0.41
TAATACCATAACAAGTGTACATAAATAATTATTGTA [XGTACX_site4949]	8.8 ± 0.44
AAAGCACCCAAGAATACACACAAATATTATAAAAAA [CACACA_site111]	8.57 ± 0.58
AATTTATATGTTTTGTGTACACAATTTATTAAATTA [XGTACX_site6448]	9.03 ± 0.29
TTTTTGTTTTTGTTTTGTACTCATACATACTATCAT [XGTACX_site4210]	8.99 ± 0.44
AATAAAAAATATAACACAAATATGTATATATATATA [TGCATGCA_negctrl_site245]	9.81 ± 0.34
CATATTTGCACTTTCACACATAAATATATAACTATA [CACACA_site6016]	8.91 ± 0.31
AAAAAAAAAAAACATACACACACATATATATATATA [CACACA_site8452]	10 ± 0.54
ATAAATATACATTATACCGACCATGTGGATATTATA [XGTACX_negctrl_site241]	8.43 ± 0.49
TCCCTAGTATACCTTAGTACATATATTATTTTGCAC [XGTACX_site2174]	8.98 ± 0.11
AAAAAAAAAAAATACGTGCACTATGATATATTATAT	8.95 ± 0.092
ATGGGAATATAATTATGTACATATAAAAATTATAAA [XGTACX_site5336]	8.62 ± 0.34
GCATATATCAAATATCGTACATTTTTTAAATTAAAA [XGTACX_site3994]	8.42 ± 0.47
CACAAACACCCAAACACACACACACCGACATACATA [CACACA_site4410]	8.41 ± 0.54
TTGTTTAACTTGTTAAATATAATGTATCTGTGGATA [GTGCAC_negctrl_site108]	8.12 ± 0.4
TGGTATTAAGGAGAGGGTACAAAAAAAAAAAAAAAA [XGTACX_site1668]	8.28 ± 0.49
TAATATAATATATAGGTGCAATATTAACAAAAATTT	8.63 ± 0.085

Sequence	gcPBM binding intensity (ln)
AAAAGGAACAGACACACACACATATATATATATATA [CACACA_site3587]	10.3 ± 0.25
AAAAATAAAAGGTGTGCACACAAAAATATATATATA [CACACA_site8507]	9.74
TAAAGGAGCCTATGAACACACACATGTACTTATATT [CACACA_site9351]	8.56 ± 0.4
AGAAGGATATTATGAAGTACACATATTGTATATGGT [XGTACX_site7503]	8.47 ± 0.35
ATTTATGTTATTGTATGTACACAATATAATGTTATT [XGTACX_site5657]	8.56 ± 0.32
TATTTACAAAAAAAATATAAAAAATATAAAATATAT [CACACA_negctrl_site575]	8.12 ± 0.31
AAAGGGATAACACCAAAAAAAATAAAAATAAAAATA [GTGCAC_negctrl_site680]	8.61 ± 0.54
CCACTGTATGAATGCACACATTCATAGAATTGCTAT [CACACA_site2676]	8.79 ± 0.28
AAAAAATGATAATATACACACTTATGGGAGAGCGCA [CACACA_site5398]	8.275 ± 0.078
TAATAAAATGTACACGCATGCAATAGAATATAAAGT [TGCATGCA_site905]	10.3 ± 0.79
TAGTACACACAAAATACATGCGGGGTTTAATATTTA [TGCATGCA_site576]	8.78 ± 0.45
ATGCACATTTATAAAAGTACATGTATGTAATATGTT [XGTACX_site830]	8.77 ± 0.33
ATATATTTATTATTAGGTACACATATATATATATAT [XGTACX_site5045]	10.2 ± 0.54
TTTTTTTATTAATGTAGTACAATATAATGTTATATT [XGTACX_site2295]	8.54 ± 0.29
GATCTATATATCATTACACACTTGAATTACTTAAAA [CACACA_site21]	8.49 ± 0.36
AATATTTTATTTTGGGTGCAAAAGAATATTATTTCA	8.34 ± 0.071
TCTTAAGGAAAAGAGTGTACAGAAATTTTTATTAAC [XGTACX_site6139]	8.67 ± 0.48
TATATATATATATAAGTGCATATAAAAATCGTTCGT	10.3 ± 0.18
ATAAATAATATAAATACACACTAAAAAAAATATATA [CACACA_site4456]	8.62 ± 0.54
